# Many of the other results were omitted from the sample, so the strongest signals are more common in it than they were.
# B1: CBP21 (Serratia marcescens), O83009 (protein)
# chain: MNKTSRTLLSLGLLSAAMFGVSQQANAHGYVESPASRAYQCKLQLNTQCGSVQYEPQSVEGLKGFPQAGPADGHIASADKSTFFELDQQTPTRWNKLNLKTGPNSFTWKLTARHSTTSWRYFITKPNWDASQPLTRASFDLTPFCQFNDGGAIPAAQVTHQCNIPADRSGSHVILAVWDIADTANAFYQAIDVNLSK
# How the values were obtained:
# Assay in all cases: glycan array binding signal (z-score within array); higher = stronger binding
# Details in all cases: glycan notation: IUPAC condensed, linker removed
# [1] = molecular target: GlcNAc(a1-4)Gal(b1-3)GlcNAc
# Method in brief: (§1)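 The binding signal is a Z-score computed within each array. Data were drawn from 3228 arrays in the Consortium for Functional Glycomics database, restricted to those with a known protein sequence. Scores were averaged over arrays of the same protein sequence at different concentrations or buffers, and over linkers, and negative values can be taken as non-binding.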
# [2] = molecular target: GlcNAc(b1-2)[GlcNAc(b1-4)]Man(a1-3)[GlcNAc(b1-2)Man(a1-6)]Man(b1-4)GlcNAc(b1-4)GlcNAc
# Method in brief: as §1
# [3] = molecular target: GlcNAc(b1-3)Gal(b1-3)GalNAc
# Method in brief: as §1
# [4] = molecular target: GlcNAc(b1-3)Gal(b1-4)GlcNAc(b1-3)Gal(b1-4)GlcNAc(b1-2)Man(a1-3)[GlcNAc(b1-3)Gal(b1-4)GlcNAc(b1-3)Gal(b1-4)GlcNAc(b1-2)Man(a1-6)]Man(b1-4)GlcNAc(b1-4)[Fuc(a1-6)]GlcNAc
# Method in brief: as §1
# [5] = molecular target: GlcNAc(b1-3)Gal(b1-4)GlcNAc(b1-6)[Gal(b1-3)]GalNAc
# Method in brief: as §1
# [6] = molecular target: GlcNAc(b1-3)Gal(b1-4)GlcNAc(b1-6)[GlcNAc(b1-3)]Gal(b1-4)GlcNAc
# Method in brief: as §1
# [7] = molecular target: GlcNAc(b1-4)Gal(b1-4)GlcNAc
# Method in brief: as §1
# [8] = molecular target: GlcNAc(b1-4)GlcNAc(b1-4)GlcNAc(b1-4)GlcNAc(b1-4)GlcNAc
# Method in brief: as §1
# GlcNAc(b1-6)GalNAc = molecular target: GlcNAc(b1-6)GalNAc
# Method in brief: as §1
# Kdn(a2-3)Gal(b1-4)GlcNAc = molecular target: Kdn(a2-3)Gal(b1-4)GlcNAc
# Method in brief: as §1
# [9] = molecular target: Man(a1-2)Man(a1-2)Man(a1-3)Man
# Method in brief: as §1
# [10] = molecular target: Man(a1-2)Man(a1-3)[Man(a1-2)Man(a1-6)]Man(a1-6)[Man(a1-2)Man(a1-2)Man(a1-3)]Man(b1-4)GlcNAc(b1-4)GlcNAc
# Method in brief: as §1
# [11] = molecular target: Man(a1-2)Man(a1-6)[Man(a1-3)]Man(a1-6)[Man(a1-2)Man(a1-2)Man(a1-3)]Man(b1-4)GlcNAc(b1-4)GlcNAc
# Method in brief: as §1
# [12] = molecular target: Neu5Ac(a2-3)Gal(b1-3)GalNAc(b1-3)Gal(a1-4)Gal(b1-4)Glc
# Method in brief: as §1
# [13] = molecular target: Neu5Ac(a2-3)Gal(b1-3)GlcNAc(b1-6)GalNAc
# Method in brief: as §1
# [14] = molecular target: Neu5Ac(a2-3)Gal(b1-3)GlcNAc6S
# Method in brief: as §1
# [15] = molecular target: Neu5Ac(a2-3)Gal(b1-4)GlcNAc(b1-3)Gal
# Method in brief: as §1
# [16] = molecular target: Neu5Ac(a2-3)Gal(b1-4)[Fuc(a1-3)]GlcNAc(b1-2)Man
# Method in brief: as §1
# [17] = molecular target: Neu5Ac(a2-3)Gal(b1-4)[Fuc(a1-3)]GlcNAc(b1-6)[Neu5Ac(a2-3)Gal(b1-3)]GalNAc
# Method in brief: as §1
# Neu5Ac(a2-3)GalNAc = molecular target: Neu5Ac(a2-3)GalNAc
# Method in brief: as §1
# Neu5Ac(a2-6)Gal = molecular target: Neu5Ac(a2-6)Gal
# Method in brief: as §1
# [18] = molecular target: Neu5Ac(a2-6)Gal(b1-4)GlcNAc(b1-2)[Neu5Ac(a2-6)Gal(b1-4)GlcNAc(b1-6)]Man(a1-6)[Neu5Ac(a2-6)Gal(b1-4)GlcNAc(b1-2)Man(a1-3)][GlcNAc(b1-4)]Man(b1-4)GlcNAc(b1-4)GlcNAc
# Method in brief: as §1
# [19] = molecular target: Neu5Ac(a2-6)Gal(b1-4)GlcNAc(b1-3)Gal(b1-4)GlcNAc(b1-2)Man(a1-3)[Neu5Ac(a2-6)Gal(b1-4)GlcNAc(b1-3)Gal(b1-4)GlcNAc(b1-2)Man(a1-6)]GalNAc
# Method in brief: as §1
# [20] = molecular target: Neu5Ac(a2-8)Neu5Ac(a2-3)Gal(b1-3)GalNAc(b1-4)[Neu5Ac(a2-3)]Gal(b1-4)Glc
# Method in brief: as §1
# [21] = molecular target: Neu5Ac(a2-8)Neu5Ac(a2-3)Gal(b1-3)GalNAc(b1-4)[Neu5Ac(a2-8)Neu5Ac(a2-3)]Gal(b1-4)Glc
# Method in brief: as §1
# [22] = molecular target: Neu5Gc(a2-6)Gal(b1-4)GlcNAc
# Method in brief: as §1
# [23] = molecular target: Neu5Gc(a2-8)Neu5Gc(a2-3)Gal(b1-4)GlcNAc
# Method in brief: as §1
# [24] = molecular target: Neu5Gc(a2-8)Neu5Gc(a2-3)Gal(b1-4)GlcNAc(b1-3)Gal(b1-4)GlcNAc
# Method in brief: as §1
# [25] = molecular target: Neu5Gc(a2-8)Neu5Gc(a2-6)Gal(b1-4)GlcNAc
# Method in brief: as §1
binder,measurement,setting,value
B1,glycan array binding signal (z-score),[1],0.503
same,glycan array binding signal (z-score),[2],-0.435
same,glycan array binding signal (z-score),[3],0.04
same,glycan array binding signal (z-score),[4],3.08
same,glycan array binding signal (z-score),[5],-0.256
same,glycan array binding signal (z-score),[6],-1.31
same,glycan array binding signal (z-score),[7],0.145
same,glycan array binding signal (z-score),[8],0.729
same,glycan array binding signal (z-score),GlcNAc(b1-6)GalNAc,-0.697
same,glycan array binding signal (z-score),Kdn(a2-3)Gal(b1-4)GlcNAc,-0.42
same,glycan array binding signal (z-score),[9],-0.437
same,glycan array binding signal (z-score),[10],2.53
same,glycan array binding signal (z-score),[11],0.074
same,glycan array binding signal (z-score),[12],1.24
same,glycan array binding signal (z-score),[13],0.458
same,glycan array binding signal (z-score),[14],-0.561
same,glycan array binding signal (z-score),[15],-0.019
same,glycan array binding signal (z-score),[16],-1.42
same,glycan array binding signal (z-score),[17],-0.314
same,glycan array binding signal (z-score),Neu5Ac(a2-3)GalNAc,-0.582
same,glycan array binding signal (z-score),Neu5Ac(a2-6)Gal,0.109
same,glycan array binding signal (z-score),[18],0.063
same,glycan array binding signal (z-score),[19],2.96
same,glycan array binding signal (z-score),[20],4
same,glycan array binding signal (z-score),[21],0.155
same,glycan array binding signal (z-score),[22],0.755
same,glycan array binding signal (z-score),[23],-0.788
same,glycan array binding signal (z-score),[24],0.62
same,glycan array binding signal (z-score),[25],0.37
